Among the data in PubChem BioAssay (EPA / NIEHS) are outcome values, retold here.

Active and inactive are the calls of the source. The calls were made as follows: active = hit-call score of the fitted dose curve at least 0.9, where 1 is the maximum; inactive = score below 0.9.

This assay is described as follows: APR_HepG2_MicrotubuleCSK_1hr: Apredica 1-hour HepG2 Assay for Microtubule CSK Stabilty (AID 2282669). Conditions: HepG2 microtubule cytoskeleton imaging, actives raise or lower the signal. As to the method: APR_HepG2_1hr is a cell-based, multiplexed-readout assay that uses HepG2, a human liver cell line, with measurements taken at 1 hour after chemical dosing in a 384-well plate.APR_HepG2_MicrotubuleCSK_1hr is one of 10 assay component(s) measured or calculated from the APR_HepG2_1hr assay. It is designed to make measurements of protein conformation, a form of conformation reporter, as detected with fluorescence intensity signals by HCS Fluorescent Imaging technology.Data from the assay component APR_HepG2_MicrotubuleCSK_1hr was analyzed into 1 assay endpoint. This assay endpoint, APR_HepG2_MicrotubuleCSK_1hr, was analyzed with bidirectional fitting relative to DMSO as the negative control and baseline of activity. Using a type of conformation reporter, measures of protein for gain or loss-of-signal activity can be used to understand the signaling at the cellular-level. Furthermore, this assay endpoint can be referred to as a primary readout, because this assay has produced multiple assay endpoints where this one serves a signaling function. To generalize the intended target to other relatable targets, this assay endpoint is annotated to the cell morphology intended target family, where the subfamily is cell conformation.
Cells were treated with dimethyl sulfoxide (DMSO) as a solvent control at a final concentration of 0.5% v/v or with compounds in DMSO with a resulting final DMSO concentration of 0.5% v/v. Compound treatment was done at concentrations of 0.39, 0.78, 1.56, 3.12, 6.24, 12.5, 25, 50, 100, and 200 uM in duplicate on each plate. Cells were treated with compounds for 1, 24, or 72 hr. Carbonyl […] m-chloro-phenylhydrazone (CCCP) and taxol were used as positive controls for mitochondrial function and cytoskeletal stability, respectively; DMSO served as the negative control for this experiment. Cells were fixed by the direct addition of 50 uL formaldehyde in Hank's Balanced Salt Solution (HBSS) to a final concentration of 3.7%. After incubation in the fixation medium for 30 min at room temperature (293-298 K), cells were rinsed twice with HBSS and treated with cell permeabilization buffer (16 uL of 0.5% Triton X-100) for 10 min at room temperature (293-298 K) before labeling. For mitochondrial membrane potential and mitochondrial measurements, pre-fixed cells were incubated with 50 uL of MitoTracker Red CMXRos (Invitrogen) at a concentration of 250 nM for 30 min before fixation. In the remaining cases, post-fixed cells were labeled by incubation with a multiplexed mixture of primary antibodies in HBSS for 60 min at room temperature (293-298 K) to detect immunoreactivity of c-Jun (1:500), phospho-histone H3 (1:100), phospho-histone H2A.x (1:200), p53 (1:400), alpha-tubulin (1:200) and Hoechst 33342 (2 ug/mL). Cells were labeled for multiplexed imaging on two separate plates: a) Hoechst 33342, MitoTracker Red, phospho-histone H3, and alpha-tubulin, and b) Hoechst 33342, phospho-histone H2A.x, and c-Jun. A final rinse with HBSS (50 uL) was performed before analysis. The primary and secondary antibodies for the proteins were phospho-histone H3 (rabbit anti-phospho-histone H3 and FITC-donkey anti-rabbit IgG), phospho-histone H2A.x (mouse anti-phospho-histone H2A.x and FITC-donkey anti-mouse IgG), c-Jun (rabbit anti-phospho-c-Jun and Cy3-donkey anti-rabbit IgG), p53 (sheep anti-p53 and Cy5-donkey anti-sheep IgG), alpha-tubulin (mouse anti-alpha-tubulin and Cy5-donkey anti-mouse IgG). These antibodies are available as the CellCiphr HepG2 assay kit (Millipore).Digital images of each well were captured using a Cellomics ArrayScan VTI (Thermo Scientific Cellomics) (0.8 NA objective, 0.63x optical coupler, and XF-93 filter set) at 20x magnification. The images were acquired using the autofocus feature of the ArrayScan instrument, which entails the following steps. First, the camera focuses on channel 1 (Hoechst 33342), where nuclei are identified. Second, a Z offset of 1 um is used for capturing mitochondria (MitoTracker Red). […]
In the case of `CNC(=O)Oc1ccccc1OC(C)C`, the outcome was inactive.

With `COc1cc(OC)nc(NC(=O)NS(=O)(=O)c2cc(NC=O)ccc2C(=O)N(C)C)n1`, the call was inactive.

With `O=[N+]([O-])c1c(Cl)c(Cl)c(Cl)c(Cl)c1Cl`, the result was inactive.

Turning to `CNC(=O)Oc1cccc(N=CN(C)C)c1`, the outcome was inactive.

For the compound `O=C1c2ccccc2C(=O)N1SC(Cl)(Cl)Cl`, the compound was classed as inactive.

`CC[C@H](C)[C@H]1O[C@]2(C=C[C@@H]1C)C[C@@H]1C[C@@H](C/C=C(\C)[C@@H](O[C@H]3C[C@H](OC)[C@@H](O[C@H]4C[C@H](OC)[C@@H](O)[C@H](C)O4)[C@H](C)O3)[C@@H](C)/C=C/C=C3\CO[C@@H]4[C@H](O)C(C)=C[C@@H](C(=O)O1)[C@]34O)O2` (tested in a mixture with another compound): the compound was classed as inactive.

As to `O=C(Nc1ccccc1)Nc1cnns1`, the call was inactive.

As for `CCc1ccc(C(=O)NN(C(=O)c2cc(C)cc(C)c2)C(C)(C)C)cc1`, the compound was called inactive.

With `Oc1cc(Cl)ccc1Oc1ccc(Cl)cc1Cl`, the compound was classed as inactive.

For the compound `O=[N+]([O-])/N=C1\NCCN1Cc1ccc(Cl)nc1`, the compound was called inactive.

As for `N#CN`, the call was inactive.

As for `O=C(O)CCCOc1ccc(Cl)cc1Cl`, the compound was called inactive.

With `CC(C)OC(=O)Nc1cccc(Cl)c1`, the result was inactive.

In the case of `CCC(C)Nc1c([N+](=O)[O-])cc(C(C)(C)C)cc1[N+](=O)[O-]` (stereo not given), the compound was called inactive.

Regarding `CCOC1Oc2ccc(OS(C)(=O)=O)cc2C1(C)C` (stereo not given), the result was inactive.

For the compound `N#Cc1c(Cl)c(Cl)c(Cl)c(C#N)c1Cl`, the call was inactive.

For the compound `COC(=O)c1ccccc1S(=O)(=O)NC(=O)Nc1nc(C)nc(OC)n1`, the compound was called inactive.

For the compound `COP(=O)(OC)OC=C(Cl)Cl`, the call was inactive.

Take `CCC(C)(NC(=O)c1cc(Cl)c(C)c(Cl)c1)C(=O)CCl` (stereo not given): the result was inactive.

Turning to `[2H]C1([2H])[n+]2ccccc2-c2cccc[n+]2C1([2H])[2H]`, the outcome was inactive.

Turning to `CC(C)(C)C(O)/C(=C\c1ccc(Cl)cc1Cl)n1cncn1` (stereo not given), the result was inactive.

Turning to `C[C@H]1[C@H](c2ccc(Cl)cc2)SC(=O)N1C(=O)NC1CCCCC1`, the compound was classed as inactive.

`CC(C)(C)C(O)C(Oc1ccc(Cl)cc1)n1cncn1` (stereo not given): the compound was called inactive.

Take `O=C(NC(=O)c1c(F)cccc1F)Nc1ccc(OC(F)(F)C(F)OC(F)(F)F)c(Cl)c1` (stereo not given): the call was inactive.

Take `ClC1C(Cl)C(Cl)C(Cl)C(Cl)C1Cl` (stereo not given): the compound was called inactive.

Consider `CCN(CC)C(=O)SCc1ccc(Cl)cc1`, for which the result was inactive.

As to `O=S(=O)(O)C(F)(F)C(F)(F)C(F)(F)C(F)(F)C(F)(F)C(F)(F)C(F)(F)C(F)(F)F`, the outcome was inactive.

For the compound `COP(=S)(OC)Oc1ccc([N+](=O)[O-])cc1`, the compound was classed as inactive.

As for `Cc1[nH]c(=O)n(C(C)(C)C)c(=O)c1Cl`, the compound was called inactive.

Take `CCCN(CCOc1c(Cl)cc(Cl)cc1Cl)C(=O)n1ccnc1`: the outcome was inactive.

In the case of `CCCN(CCC)c1c([N+](=O)[O-])cc(C(F)(F)F)cc1[N+](=O)[O-]`, the outcome was inactive.

Regarding `COP(=S)(OC)Oc1ccc(SC)c(C)c1`, the call was inactive.

For `O=C(O)COc1ccc(Cl)cc1Cl`, the compound was called inactive.

With `CNC(=O)/C=C(\C)OP(=O)(OC)OC`, the result was inactive.

In the case of `COC(=O)c1ccccc1S(=O)(=O)NC(=O)N(C)c1nc(C)nc(OC)n1`, the outcome was inactive.

With `COc1nn(CSP(=S)(OC)OC)c(=O)s1`, the result was inactive.

With `OCCOc1ccccc1`, the result was inactive.

For the compound `CC1(c2ccc(Oc3ccccc3)cc2)OC(=O)N(Nc2ccccc2)C1=O` (stereo not given), the compound was classed as inactive.

Consider `Clc1ccccc1-c1nnc(-c2ccccc2Cl)nn1`, for which the outcome was inactive.

`CCOCN(C(=O)CCl)c1c(C)cccc1CC`: the call was inactive.
